This is a sample that favours compounds with a hit; in the whole collection about 6.9% have one here.
IL-1B inflam inh – qHTS for Inhibitors of Inflammasome Signaling: IL-1-beta AlphaLISA Primary Screen; THP-1 LPS/ATP IL-1B secretion, AlphaLISA, 16 h; hits give low values; activity change, % at 57.5 µM; actives 4.7% (n = 360,000); AID 743279, 2014; in the data active = activity change below about -50%; inconclusive = mostly about -30% to -49%
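THP-1 cells pretreated 1 hr with compounds (up to 57.5 uM final), then stimulated with LPS (250 ng/mL final) plus ATP (1.25 mM final); secreted IL-1B measured by AlphaLISA after 16 hr, decreased signal indicating inhibition.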
Giardia killer – Small Molecules that selectively kill Giardia lamblia: qHTS; actives 0.15% (n = 340,000); activity change, % at 7.66 µM, hits read low; Giardia lamblia trophozoite viability; in the data active = activity change below about -80%; inconclusive = between about -30% and that limit;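 note: parasites exposed to compound for two days anaerobically before the ATP read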
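Each well holds 100 Giardia trophozoites and compound. After two days (48 hrs) at 37 deg C in anaerobic conditions, ATP is quantified by luminescence.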
Vif-APOBEC3F blk – qHTS for Inhibitors of Vif-A3F Interactions: qHTS. HeLa A3F-eYFP + Vif (tagged APOBEC3F with the HIV-1 protein that degrades it), YFP fluorescence increase. Potency, µM (titrated, usually from 46.1 µM). actives 0.2% (n = 390,000); note: nearly all actives have a fitted effect of over 65% in size
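HeLa cells stably expressing Vif plus C-terminally eYFP-tagged A3F were seeded, incubated overnight at 37 deg C, dosed with compound, incubated overnight again at 37 deg C. Yellow fluorescence (Ex 488/Em 500-530) reported blocked Vif-mediated A3F-eYFP degradation.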
SW480 rerep – A quantitative high throughput screen for small molecules that induce DNA re-replication in SW480 colon adenocarcinoma cells; SW480 DNA re-replication, Hoechst DNA content imaging, 48 h; Potency, µM (highest dose often 46.1 µM), hits mostly activators; actives 1.8% (n = 340,000); AID 624297, 2012; note: nearly all actives have a fitted effect of over 55% in size
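Image-based DNA-content assay: after two days of treatment, nuclei were labelled with the DNA dye Hoechst and imaged, and hits were compounds raising the count of nuclei showing high fluorescence intensity.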
Vif-APOBEC3G blk – qHTS for Inhibitors of Vif-A3G Interactions: qHTS; DNA dC->dU-editing enzyme APOBEC-3G (Homo sapiens), Q9HC16; HeLa A3G-eYFP + Vif (tagged APOBEC3G with the HIV-1 protein that degrades it), YFP fluorescence, overnight; Potency, µM (top dose mostly 46.1 µM), usual class: inhibitors; actives 0.076% (n = 410,000); note: nearly all actives have a fitted effect of over 60% in size
Target sequence (Q9HC16 whole entry, looked up): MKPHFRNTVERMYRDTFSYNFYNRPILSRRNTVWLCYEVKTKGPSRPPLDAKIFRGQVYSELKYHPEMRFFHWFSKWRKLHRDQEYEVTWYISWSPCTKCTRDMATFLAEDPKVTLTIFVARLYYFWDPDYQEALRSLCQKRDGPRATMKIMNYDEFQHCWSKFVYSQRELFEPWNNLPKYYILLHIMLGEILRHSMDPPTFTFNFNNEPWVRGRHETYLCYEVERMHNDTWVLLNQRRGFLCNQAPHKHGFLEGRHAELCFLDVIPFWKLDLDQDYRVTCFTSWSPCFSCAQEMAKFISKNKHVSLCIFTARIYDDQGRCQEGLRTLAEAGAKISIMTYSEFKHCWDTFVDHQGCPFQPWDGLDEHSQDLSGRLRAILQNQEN
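HeLa cells stably expressing Vif and C-terminally eYFP-tagged A3G, seeded overnight at 37 deg C, then exposed to compound by pintool overnight at 37 deg C. Rise in yellow fluorescence (Ex 488/Em 500-530, Acumen) marks blocked Vif-driven A3G degradation.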
MCF10A rereplic – A quantitative high throughput screen for small molecules that induce DNA re-replication in MCF 10a normal breast cells; Potency, µM (titrated, usually from 46.1 µM), hits mostly activators; MCF 10A DNA re-replication, Hoechst nuclear intensity, 48 h; actives 2.9% (n = 350,000); note: nearly all actives have a fitted effect of over 50% in size
Numbers stand for hits; [ ] = dose if it differs, or a comment. Unless noted, calls come from the whole dose curve; as a rule, active = well fitted curve in the direction sought with a large enough effect; inconclusive = small, poorly fitted or top-dose-only effect, or another doubt; inactive = no such curve, though single readings can be large; an effect the other way counts as inactive or inconclusive.

Screening CCN(CC)C(=O)C1CCCN(c2ccc([N+](=O)[O-])cc2/C=N/NC(=O)c2cccc(O)c2)C1 (configuration not stated) returned IL-1B inflam inh -61, Giardia killer inactive, Vif-APOBEC3F blk inactive, SW480 rerep inactive, Vif-APOBEC3G blk inactive and MCF10A rereplic inactive.
For Cc1nc2scc(-c3ccccc3)c2c(=O)n1N the results were IL-1B inflam inh inactive, Giardia killer inactive, Vif-APOBEC3F blk inactive, SW480 rerep inactive, Vif-APOBEC3G blk inactive and MCF10A rereplic inactive.
Screening Cc1cccc(C)c1NC(=O)N1CCCC1C(=O)Nc1ccc(-n2cnnn2)cc1 (configuration not stated) returned IL-1B inflam inh inactive, Giardia killer inactive, Vif-APOBEC3F blk inactive, SW480 rerep inactive, Vif-APOBEC3G blk inactive and MCF10A rereplic inactive.
Screening Cc1nc(Nc2ccccc2C(F)(F)F)sc1C(=O)N(C)C returned IL-1B inflam inh -51.5, Giardia killer inactive, Vif-APOBEC3F blk inactive, SW480 rerep inactive, Vif-APOBEC3G blk inactive and MCF10A rereplic inactive.
Screening Cc1ccc(C#N)c(SCc2nnc(-c3ccc(Cl)cc3)o2)n1 returned IL-1B inflam inh inactive, Giardia killer inactive, Vif-APOBEC3F blk inactive, SW480 rerep 2.31µM, Vif-APOBEC3G blk inactive and MCF10A rereplic 0.731µM.
O=C(NCCN1CCC(n2c(=O)[nH]c3ccccc32)CC1)c1cccc(F)c1 was read as IL-1B inflam inh -73.9.
Screening CC(O)CNc1ncnc2cc(-c3ccc(F)cc3)sc12 (configuration not stated) returned IL-1B inflam inh inconclusive, Giardia killer inactive, Vif-APOBEC3F blk inactive, SW480 rerep inconclusive, Vif-APOBEC3G blk inactive and MCF10A rereplic 13µM.
N#Cc1nccnc1S(=O)(=O)c1cccs1 was read as IL-1B inflam inh -98.4, Giardia killer inactive, Vif-APOBEC3F blk inactive, SW480 rerep inactive, Vif-APOBEC3G blk inactive and MCF10A rereplic inconclusive.
For O=C1CC(Sc2ncccn2)C(=O)N1c1ccccc1 (configuration not stated) the results were IL-1B inflam inh inactive, Giardia killer inactive, Vif-APOBEC3F blk inactive, SW480 rerep inactive[9.22 µM], Vif-APOBEC3G blk inactive and MCF10A rereplic inactive.
Screening COC(=O)C(Cc1ccc(O)cc1)NC(=O)C1CCN(S(=O)(=O)c2ccc(C)cc2)CC1 (configuration not stated) returned IL-1B inflam inh -99, Giardia killer inactive, Vif-APOBEC3F blk inactive, SW480 rerep inactive, Vif-APOBEC3G blk inactive and MCF10A rereplic inactive.
Screening C=CC[C@H](CC(=O)N(CCO)Cc1ccccc1)C(=O)N[C@@H](C)COC(=O)[C@@H](CC=C)Cc1ccc(F)cc1 returned IL-1B inflam inh inactive, Giardia killer inactive, Vif-APOBEC3F blk inactive, SW480 rerep inactive, Vif-APOBEC3G blk inactive and MCF10A rereplic inactive.
Screening N#Cc1ccc(/C=N/NC(=O)c2cc(-c3cccs3)nc3ccccc23)cc1 returned IL-1B inflam inh inactive, Giardia killer inactive, Vif-APOBEC3F blk inactive, SW480 rerep inconclusive, Vif-APOBEC3G blk inconclusive and MCF10A rereplic 21µM.
For CCOC(=O)c1nnc(-c2ccccc2)nc1Sc1ccccc1Cl the results were IL-1B inflam inh -116.2, Giardia killer inactive, Vif-APOBEC3F blk inactive, SW480 rerep inconclusive, Vif-APOBEC3G blk inconclusive and MCF10A rereplic 6.51µM.
`COc1ccccc1-c1nnc(NC(=O)CCS(=O)(=O)c2ccc(F)cc2)o1` gave IL-1B inflam inh inactive, Vif-APOBEC3F blk inactive and Vif-APOBEC3G blk inconclusive.
For CC1(C)C2([N+](=O)[O-])CN3CC1([N+](=O)[O-])CN(C2)C3C(O)C(O)C(O)CO (configuration not stated) the results were IL-1B inflam inh inactive, Giardia killer inactive, Vif-APOBEC3F blk inactive, SW480 rerep 10µM, Vif-APOBEC3G blk inactive and MCF10A rereplic inactive.
For O=C(NCc1ccco1)c1ccc2[nH]c(=O)c(=O)[nH]c2c1 the results were IL-1B inflam inh inactive, Giardia killer inactive, Vif-APOBEC3F blk inactive, SW480 rerep inactive, Vif-APOBEC3G blk inactive and MCF10A rereplic inactive.
`Cc1cc(C)n(S(=O)(=O)c2cc(C(=O)O)c(Cl)cc2Cl)n1` gave IL-1B inflam inh inactive, Giardia killer inactive, Vif-APOBEC3F blk inactive, SW480 rerep inactive, Vif-APOBEC3G blk inactive and MCF10A rereplic inactive.
Screening Cc1ccc(CNC(=O)c2cn(C)c(=O)c3c2c2ccccc2n3C)o1 returned IL-1B inflam inh inactive, Giardia killer inactive, Vif-APOBEC3F blk inactive, SW480 rerep inactive, Vif-APOBEC3G blk inactive and MCF10A rereplic inconclusive.
`O=C(O)c1ccc(CNCc2ccc(Cl)cc2)s1` gave Vif-APOBEC3F blk inactive and Vif-APOBEC3G blk inactive.
`CCCN1C=CC(=CC=C(C#N)C#N)C=C1` gave Giardia killer inactive, Vif-APOBEC3F blk inconclusive, SW480 rerep inactive, Vif-APOBEC3G blk 12.6µM and MCF10A rereplic inconclusive.
`CC(=O)Oc1c(C)c(OC(C)=O)c2c(c1C(C)=O)OC1CC(=O)C(C(C)=O)=C(O)C21C` (configuration not stated) gave IL-1B inflam inh inactive, Giardia killer inactive, Vif-APOBEC3F blk inactive, SW480 rerep inactive, Vif-APOBEC3G blk inactive and MCF10A rereplic inactive.
`Cc1oc2ccc(O)c(CN3CCOCC3)c2c1C(=O)Nc1ccc(C(C)C)cc1` gave Vif-APOBEC3F blk inactive and Vif-APOBEC3G blk inactive.
For Cc1cccc(CN2CCC(CNC(=O)Nc3ccccc3F)CC2)c1 the results were IL-1B inflam inh inactive, Giardia killer inactive, Vif-APOBEC3F blk inactive, SW480 rerep inactive, Vif-APOBEC3G blk inactive and MCF10A rereplic inactive.
O=C(c1ccccc1)C1C(=O)c2ccccc2C1=O was read as IL-1B inflam inh inactive, Giardia killer inactive, Vif-APOBEC3F blk 35µM, SW480 rerep inactive, Vif-APOBEC3G blk inconclusive and MCF10A rereplic inactive.
For Clc1ccc(CN2C3=NCCCN3c3ccccc32)cc1 the results were IL-1B inflam inh inactive, Giardia killer inactive, Vif-APOBEC3F blk inactive, SW480 rerep inactive, Vif-APOBEC3G blk inactive and MCF10A rereplic inactive.

Screens: PubChem BioAssay, National Center for Advancing Translational Sciences (NCATS)
